Results filed as inconclusive are left out. Entries that show only a call come without a potency. A number with no mark means an inactive call. Active and inactive are the calls of the source. The call rests on the fitted dose curve; in most records, active means well fitted cell-killing curve with a large enough effect; inconclusive means small, poorly fitted or top-dose-only effect, or effect the other way; inactive means flat fitted curve, though single readings scatter. Where a SMILES comes first, the peptide text is derived from it. [ ]: non-standard residue; d: D form.
Potency means the concentration at half of the fitted maximal effect.

In this experiment the test system is OV90. The experiment in a line: Primary qHTS to identify gynecologic anti-cancer compounds using libraries of approved drugs and bioactive compounds (AID 1345084). Further: nearly all actives have a fitted effect of over 55% in size. The note with it: Gynecologic cancer cell panel viability, ATPlite luminescence, 48 h; series mostly up to 57.5 µM. Put shortly: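 In this quantitative HTS, cell killing is estimated from loss of ATP-dependent luciferase light. Cells see five compound concentrations over a 48 h exposure.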
As to `CN1Cc2c(N)cccc2C(c2ccccc2)C1` (stereo not drawn), the Potency result was “inactive”.
The same measure, in the same setting: the value for `C(#Cc1cccc(CN2CCOCC2)c1)CCN1CCCCC1` was “inactive”.
Consider `C/C=C(\C)C(=O)O[C@H]1[C@H](O)[C@]2(COC(C)=O)[C@H](O)C[C@]3(C)C(=CCC4[C@@]5(C)CC[C@H](O[C@@H]6O[C@H](C(=O)O)[C@@H](O[C@@H]7O[C@H](CO)[C@@H](O)[C@H](O)[C@H]7O)[C@H](O)[C@H]6O[C@@H]6O[C@H](CO)[C@@H](O)[C@H](O)[C@H]6O)[C@](C)(CO)C5CC[C@]43C)[C@@H]2CC1(C)C` (stereo partly drawn), for which the activity change, negative = cytotoxicity was -1.43% [at 11.6 µM].
`C[C@]12C=CC(=O)C=C1CC[C@@H]1[C@@H]2[C@@H](O)C[C@@]2(C)[C@H]1CC[C@]2(O)C(=O)COC(=O)CCC(=O)O`: the Potency result was “inactive”.
On the same count and under the same terms, the value for `CC1=C2[C@@H]([C@H](C)CC[C@H]2/C=C(\C)C(=O)O)[C@H](O)C1` was “inactive”; that for `CC(=O)c1c(C)cc(O[C@@H]2O[C@H](CO)[C@@H](O)[C@H](O)[C@H]2O)cc1O` was “inactive”; that for `OC[C@H]1O[C@@H](OCCc2ccc(O)cc2)[C@H](O)[C@@H](O)[C@@H]1O` was “inactive”.
On the same count and under the same terms, to `C[C@@H]1C[C@H]2[C@@H]3CCC4=CC(=O)C=C[C@]4(C)[C@@]3(F)[C@@H](O)C[C@]2(C)[C@@]1(O)C(=O)COP(=O)(O)O` belongs “inactive”.
Consider `CC(=O)N1CCN(NC(=O)c2ccc(F)cc2)CC1`, for which the Potency entry was “inactive”.
Still for that read-out and setting: the value for `NC(Cc1c[nH]c2ccccc12)C(=O)NC(CCC(=O)O)C(=O)O` (stereo not drawn) was “inactive”.
With `CC[C@H](/C=C/[C@@H](C)[C@H]1CC[C@H]2[C@@H]3CC=C4C[C@@H](O)CC[C@]4(C)[C@H]3CC[C@]12C)C(C)C`, the activity change, negative = cytotoxicity was 2.68% [at 6.55 µM].
Turning to `CCOc1ccc(C(Nc2ccccn2)c2ccc3ccc(C)nc3c2O)cc1C` (stereo not drawn), the Potency entry is “inactive”.
The same measure, in the same setting: the value for `COc1cc(C2Oc3c(OC)cc(/C=C/C(=O)OC[C@H]4O[C@@H](OC(C)(C)C(=O)O)[C@H](O)[C@@H](O)[C@@H]4O)cc3C2CO)ccc1O` (stereo partly drawn) was “inactive”; that for `COC1=CC(=O)C[C@@H](C)[C@]12Oc1cc(OC)cc(OC)c1C2=O` was “inactive”.
The same measure, in the same setting: the value for `COc1c(C)c(OCC=C(C)C)cc2c1C(=O)NC2=O` was “inactive”; that for `C[C@]12CCC(=O)C=C1[C@@H](O)C[C@@H]1[C@@H]2[C@@H](O)C[C@@]2(C)[C@H]1CC[C@]2(O)C(=O)CO` was “inactive”; that for `Cn1c(=O)cc(N2CCCC(N)C2)n(Cc2ccccc2C#N)c1=O` (stereo not drawn) was “inactive”.
`CC(=O)O[C@H]1C[C@@H]2[C@]3(CC[C@]4(C)[C@@H](C5(C)CCC(C(C)(C)O)O5)[C@@H](O)C[C@@]24C)C[C@@]32CC[C@H](O[C@@H]3OC[C@@H](O)[C@H](O)[C@H]3O)C(C)(C)[C@H]12` (stereo partly drawn): the Potency result is “inactive”.
`COc1cc(C[C@H]2COC(=O)[C@@H]2Cc2ccc(O)c(OC)c2)ccc1O`: the Potency result is “inactive”.
Turning to `CCC(=O)NS(=O)(=O)c1ccc(-c2c(-c3ccccc3)noc2C)cc1`, the Potency entry is “inactive”.
Consider `C=CC(C)(O)CO[C@@H]1O[C@H](CO)[C@@H](O)[C@H](O)[C@H]1O` (stereo partly drawn), for which the Potency result is “inactive”.
The same measure, in the same setting: to `Clc1ccc(CN[C@H]2CCN(c3ncc(Br)cn3)C2)c(Cl)c1` belongs “inactive”.
Same read-out and setting: to `CC(C)C(=O)c1cn(CC(=O)COc2ccc(Oc3ccccc3)cc2)c2ccc(C(=O)O)cc12` belongs “inactive”.
Turning to `CC(C)C1=CC2=CCC3[C@](C)(CCC[C@@]3(C)C(=O)O)C2CC1O` (stereo partly drawn), the Potency result is “inactive”.
For the molecule `CC[C@H]1OC(=O)C[C@@H](O)[C@H](C)[C@@H](O[C@@H]2O[C@H](C)[C@@H](O)[C@H](N(C)C)[C@H]2O)[C@@H](CCN2C[C@H](C)C[C@H](C)C2)C[C@@H](C)C(=O)/C=C/C(C)=C/[C@@H]1CO[C@@H]1O[C@H](C)[C@@H](O)[C@@H](OC)[C@H]1OC`, the Potency result was “inactive”.
The same measure, in the same setting: the value for `CC(C)NC[C@H](O)COc1ccc(CCOCC2CC2)cc1` was “inactive”; that for `CC(=O)OC(C)OC(=O)C(C)c1ccc(-c2ccccc2)c(F)c1` (stereo not drawn) was “inactive”.
With `C=C1C(=O)O[C@H]2[C@H]1[C@@H](OC(=O)C(C)CO)C[C@@]1(C)[C@H](O)CCC(=O)[C@H]21` (stereo partly drawn), the Potency result is “inactive”.
Still for that read-out and setting: the value for `CCC(C)(O)C(O)C(=O)OCc1ccc(O[C@@H]2O[C@H](CO)[C@@H](O)[C@H](O)[C@H]2O)c(OC)c1` (stereo partly drawn) was “inactive”.
Consider `NS(=O)(=O)OC[C@@H]1C[C@@H](n2ccc3c(N[C@H]4CCc5ccccc54)ncnc32)C[C@@H]1O`, for which the Potency result is “inactive”.
Regarding `COc1ccc(C[C@H](N)C(=O)N[C@H]2[C@@H](O)[C@H](n3cnc4c(N(C)C)ncnc43)O[C@@H]2CO)cc1`, the Potency is 3.16 µM (active).
On the same count and under the same terms, to `C[C@H](NCc1ccc(OCc2ccccc2F)cc1)C(N)=O` belongs “inactive”.
Take `CC(=O)N[C@H](Cc1ccc(O)cc1)C(=O)N[C@H](CCCN=C(N)N)C(=O)N[C@H](Cc1ccccc1)C(N)=O` (Ac-[dY]-[dR]-[dF]-NH2): the Potency entry was “inactive”.
On the same count and under the same terms, to `Nc1ncnc2c1ncn2[C@H]1CCCO1` belongs “inactive”; to `CCC(=O)O[C@]1(C(=O)CCl)[C@@H](C)C[C@H]2[C@@H]3C[C@H](F)C4=CC(=O)C=C[C@]4(C)[C@@]3(F)[C@@H](O)C[C@@]21C`, “inactive”; to `CCOc1ccc(-c2ccc(Cn3c(CC(C)(C)C(=O)O)c(SC(C)(C)C)c4cc(OCc5ccc(C)cn5)ccc43)cc2)cn1`, “inactive”.
As to `CC1OC(OC2C(CO)OC(OCC3OC(OC(=O)C45CCC(C)(C)CC4C4=CCC6C7(C)CCC(OC8OC(C(=O)O)C(O)C(OC9OC(CO)C(O)C(O)C9O)C8O)C(C)(C)C7CCC6(C)C4(C)CC5)C(O)C(O)C3O)C(O)C2O)C(O)C(O)C1O` (stereo not drawn), the activity change, negative = cytotoxicity was 0.685% [at 6.55 µM].
In the case of `CC1CCC2(C)C(CC(O)C(O)C23CO3)C1(C)CCC1=CC(=O)OC1O` (stereo not drawn), the Potency result was “inactive”.
